Source: PubChem BioAssay (National Center for Advancing Translational Sciences (NCATS))
SMN2 splice up – increases expression of the SMN2 splice variant. HEK293 SMN2-luciferase splicing reporter, luminescence, 30-36 h. Potency, µM (series often up to 46.1 µM), hits mostly activators. 210,000 compounds, 2.8% hits. AID 1458; further: nearly all actives have a fitted effect of over 55% in size
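HEK293 cells carry an SMN2 minigene-luciferase reporter in which exon 7 inclusion puts luciferase in frame. Cells were seeded at 2000 cells/well, attached for 10-12 hours, then exposed to compounds for 30-36 hours at 37C before ONE-Glo luminescence.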
Rab9 prom act – activators of Rab9 promoter. Huh7 Rab9 promoter-luciferase reporter, luminescence, 24 h. Potency, µM (series often up to 9.22 µM), usual class: activators. 320,000 compounds, 2.8% hits. AID 485297; further: nearly all actives have a fitted effect of over 60% in size
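Cell-based reporter: Huh7 stable for Rab9 promoter-driven luciferase, plated in reduced-serum medium with 10% FBS at 1500 cells/well, compound-treated 24 h at 37 °C, luminescence read after 10 min reagent.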
NPC1 promoter act – activates the NPC1 promoter. Huh7 NPC1 promoter luciferase reporter, 24 h. Potency, µM (titrated, usually from 9.22 µM), usual class: activators. 320,000 compounds, 2.4% hits. AID 485313; further: nearly all actives have a fitted effect of over 60% in size
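Stably transfected Huh7 (NPC1 promoter→luciferase), 1500 cells/well in Opti-MEM + 10% FBS, 2 h settle, then compound 24 h at 37 °C. Luminescence after 10 min with Amplite reagent.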
ELG1 genotox – induces genotoxicity in HEK293T cells with luciferase-tagged ELG1 | HEK293T ELG1-luciferase reporter, luminescence, 16 h | Potency, µM (doses to about 46 µM), most hits filed as activators | 330,000 compounds, 1.3% hits; further: nearly all actives have a fitted effect of over 60% in size
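Cells (2,000/well) expressing the ELG1-luciferase fusion are dosed by pin tool and kept 16 hr at 37 °C, 5% CO2. Signal comes from ONE-Glo luciferase reagent after 30 min at room temperature.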
KinaseGlo FLuc – counter-screen: inhibitors of Kinase-Glo firefly luciferase | Kinase-Glo luciferase, ATP luminescence, 8 min | Potency, µM (series often up to 38.3 µM), actives largely listed as inhibitors | 200,000 compounds, 0.28% hits | AID 1379; further: nearly all actives have a fitted effect of over 60% in size
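Compound is pinned into ATP-containing buffer (10 uM ATP, imidazole pH 7.2, 7 mM MgCl2). Kinase-Glo luciferase reagent is then added. Light output is recorded following an 8-min room-temperature incubation.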
FLuc counter – counter-screen for miR-21 project: firefly luciferase inhibitors or activators | AID 588342 | P08659 | 360,000 compounds, 6.9% hits | Potency, µM (highest dose often 57.5 µM), actives largely listed as inhibitors | purified FLuc, Km substrates, luminescence inhibition; further: nearly all actives have a fitted effect of over 55% in size
Target sequence (P08659 whole entry, looked up): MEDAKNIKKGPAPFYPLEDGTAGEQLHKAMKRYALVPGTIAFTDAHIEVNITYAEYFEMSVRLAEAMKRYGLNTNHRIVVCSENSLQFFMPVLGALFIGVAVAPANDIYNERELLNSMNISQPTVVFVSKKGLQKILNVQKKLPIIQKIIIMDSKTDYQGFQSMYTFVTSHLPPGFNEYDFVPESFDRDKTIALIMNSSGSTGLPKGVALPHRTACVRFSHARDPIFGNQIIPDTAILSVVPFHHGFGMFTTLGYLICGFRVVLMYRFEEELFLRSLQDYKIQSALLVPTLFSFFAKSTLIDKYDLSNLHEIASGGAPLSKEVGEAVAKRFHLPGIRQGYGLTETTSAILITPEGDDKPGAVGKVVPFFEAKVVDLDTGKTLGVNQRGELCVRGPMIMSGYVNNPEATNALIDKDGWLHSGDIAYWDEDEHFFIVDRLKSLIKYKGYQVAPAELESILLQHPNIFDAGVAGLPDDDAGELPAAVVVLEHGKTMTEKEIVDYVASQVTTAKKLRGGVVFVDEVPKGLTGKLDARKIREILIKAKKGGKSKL
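Purified P. pyralis luciferase (10nM final) with 10uM D-luciferin and 10uM ATP (Km levels) in 50mM Tris acetate pH 7.5, 10mM Mg acetate, 0.01% Tween-20, 0.05% BSA; qHTS 6-point titration, ~60 µM downward; luminescence read.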
A number is an active result; 0 = inactive; ? = inconclusive; - = no result given. Compounds with a hit are over-represented: about 7.5% of the library has one in this group of screens. The call rests on the fitted dose curve; in most records, active means well fitted curve in the direction sought with a large enough effect; inconclusive means small, poorly fitted or top-dose-only effect, or another doubt; inactive means no such curve, though single readings can be large; an effect the other way counts as inactive or inconclusive.

SMILES | SMN2 splice up | Rab9 prom act | NPC1 promoter act | ELG1 genotox | KinaseGlo FLuc | FLuc counter
Cc1ccc(NC(=O)c2cnccn2)nc1 | - | 0 | 0 | 0 | - | 9.53µM
COC(=O)c1ccccc1NC(=O)c1cccc(COc2ccccc2Cl)c1 | 11µM | 0.45µM | ? | ? | 0 | 17µM
Cc1ccc(C(=O)N/N=C/c2ccc3c(c2)OCO3)o1 | 13µM | 2.8µM | 3.2µM | ? | ? | 6µM
COCCn1c(=O)c(-c2ccc(F)cc2)nc2cncnc21 | 0 | - | - | - | 0 | -
N#Cc1nc(-c2cccs2)oc1NCCc1ccccc1 | 0 | 0 | 0 | ? | 0 | 19µM
Cc1ccc(N=C2NC(=O)/C(=C/c3cccn3C)S2)cc1C | - | ? | 0 | 0 | - | ?
COc1ccc(C(CNC(=O)c2oc3ccc(OC)cc3c2C)N2CCCC2)cc1 (stereo not given) | - | 0 | 0 | 0 | - | 0
CC(C)(C)C(=O)Nc1cc2nn(-c3ccccc3)nc2cc1Cl | 0 | 0 | 0 | ? | 0 | 0.076µM
O=C(Nc1nccs1)c1sc2ccccc2c1Cl | 2.51µM | 1.12µM | 3.98µM | ? | 0 | 0.675µM
CC1CCc2sc(C(=O)NCc3ccccn3)cc2C1 (stereo not given) | - | ? | 0 | 18µM | - | 19µM
Cc1ccc(C(=O)O/N=C(\N)Cc2cccc3ccccc23)cc1 | - | 0 | 0 | 0 | - | 0
CCCOc1ccc(NC(=O)C2CC(=O)N/C(=N/N=C(C)/C=C/c3ccc(N(C)C)cc3)S2)cc1 (stereo not given) | 12.6µM | ? | ? | 0 | 0 | 2.39µM
c1cc(CNC23CC4CC(CC(C4)C2)C3)ccn1 | 0 | 0 | 0 | 0 | 0 | 0
Cc1c(C(=O)Nc2ccccc2F)sc2ncnc(N(C)C3CCCCC3)c12 | - | - | - | - | - | 0
CN(C)S(=O)(=O)c1ccc(C(=O)NCCOc2ccc(F)cc2)cc1 | 0 | ? | 0 | 13µM | 0 | ?
COC(=O)c1ccccc1NC(=O)Nc1nnc(N2CCCCC2C)s1 (stereo not given) | 0 | 0 | 0 | 0 | 0 | 0
CN(C)S(=O)(=O)c1cccc(COc2cccnc2[N+](=O)[O-])c1 | - | 0 | 0 | 0 | - | 0
Oc1c(C=Nc2ccccc2)sc(=S)n1Cc1ccccc1 | 0 | 0 | 0 | 0 | 0 | ?
COc1ccc2oc(=O)c(/C(C)=N/Nc3ccccc3)cc2c1 | 0 | 0 | 0 | 0 | 0 | 24µM
N/C(=N\OC(=O)CC1CCCCC1)c1cccc(Br)c1 | - | 0 | 0 | 0 | - | 2.69µM
COc1ccc2nc(Cl)c(/C=N/Nc3ccccn3)cc2c1 | ? | ? | 0 | ? | 0 | 0.54µM
CC1O[C@@H](O[C@H]2C(Oc3cc(O)c4c(c3)OC(c3ccc(O)cc3)CC4=O)OC(CO)C(O)C2O)C(O)C(O)C1O (stereo not given in full) | 0 | - | - | - | 0 | -
O=C(/C=C/c1ccco1)Nc1scc(-c2ccccc2)c1C(=O)O | - | 0.501µM | 0.447µM | ? | - | 4.78µM
COc1ccc(N2CCN(C(=S)Nc3ccccc3OC)CC2)cc1 | - | 0 | 0 | 0 | - | 0
Cc1ccc(C(O)c2nc3ccccc3n2C(C)C)cc1 (stereo not given) | 0 | 0 | 0 | 0 | 0 | 0
SMILES | SMN2 splice up | Rab9 prom act | NPC1 promoter act | ELG1 genotox | KinaseGlo FLuc | FLuc counter
CCCN1CCN(CCNC(=O)Nc2cc(C)ccc2OC)CC1 | 0 | - | - | - | - | 0
O=C(c1ccc2c(c1)N(Cc1ccccc1F)C(=O)c1ccccc1S2=O)N1CCOCC1 (stereo not given) | 0 | - | - | - | - | 0
Cc1cccc(/C=N/NC(=O)c2ccc(Br)cc2)c1 | ? | ? | 0 | ? | 0 | 3.4µM
O=C(Nc1nc2c(s1)CN(Cc1ccccc1)CC2)C1CCC1 | ? | 4.47µM | ? | ? | 0 | 23.9µM
Cc1cc(Cl)ccc1OCCCC(=O)N1CCCCC1 | 0 | ? | ? | ? | 0 | 21µM
O=C(Nc1ccccc1F)c1ccc(Br)o1 | 0 | 0 | 0 | 0 | 0 | ?
COc1ccccc1NC(=O)c1cnc(SCC(=O)NCC2CCCO2)n(C)c1=O (stereo not given) | - | 0 | 0 | 0 | - | 5.4µM
Cc1ccc(CN2C(=O)c3ccccc3Sc3ccc(C(=O)NC4CCCCC4)cc32)cc1 | - | - | - | - | - | 0
O=C(NC1CCS(=O)(=O)C1)c1cn(-c2ccccc2)nc1-c1ccccc1 (stereo not given) | 0 | 0 | 0 | 0 | 0 | 15.1µM
COc1ccc2nc(NS(=O)(=O)c3ccc(NC(C)=O)cc3)sc2c1 | 0 | 0 | 0 | 0 | 0 | 0
COc1ccc2sc(NCc3ccccc3)nc2c1 | - | 3.5µM | 2.2µM | ? | - | 6µM
